{"source": "paper PMC11006913", "assay_in_all_cases": "PBM; 200 nM protein, PBS", "conditions_in_all_cases": "dsDNA, one strand shown", "key": {"HESX1 [1]": {"molecular_target": "HESX1 (Homo sapiens, UniProt Q9UBX0 95-180, R165K)", "sequence (Q9UBX0 95-180 R165K)": "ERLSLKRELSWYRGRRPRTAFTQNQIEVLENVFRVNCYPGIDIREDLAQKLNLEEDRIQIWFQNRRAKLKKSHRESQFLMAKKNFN"}, "ALX4 [2]": {"molecular_target": "ALX4 (Homo sapiens, UniProt Q9H161 200-286)", "sequence (Q9H161 200-286)": "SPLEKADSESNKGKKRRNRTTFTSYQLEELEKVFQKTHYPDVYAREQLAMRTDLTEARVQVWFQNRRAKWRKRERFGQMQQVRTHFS"}, "ALX4 [3]": {"molecular_target": "ALX4 (Homo sapiens, UniProt Q9H161 200-286, Q225E)", "sequence (Q9H161 200-286 Q225E)": "as the sequence (Q9H161 200-286) above, with Q26E counted along it"}, "HESX1 [4]": {"molecular_target": "HESX1 (Homo sapiens, UniProt Q9UBX0 95-180)", "sequence (Q9UBX0 95-180)": "as the sequence (Q9UBX0 95-180 R165K) above, with K71R counted along it"}, "HESX1 [5]": {"molecular_target": "HESX1 (Homo sapiens, UniProt Q9UBX0 95-180, R109Q)", "sequence (Q9UBX0 95-180 R109Q)": "as the sequence (Q9UBX0 95-180 R165K) above, with R15Q, K71R counted along it"}, "HESX1 [6]": {"molecular_target": "HESX1 (Homo sapiens, UniProt Q9UBX0 95-180, P111T)", "sequence (Q9UBX0 95-180 P111T)": "as the sequence (Q9UBX0 95-180 R165K) above, with P17T, K71R counted along it"}, "HESX1 [7]": {"molecular_target": "HESX1 (Homo sapiens, UniProt Q9UBX0 95-180, F115L)", "sequence (Q9UBX0 95-180 F115L)": "as the sequence (Q9UBX0 95-180 R165K) above, with F21L, K71R counted along it"}, "MSX2 [8]": {"molecular_target": "MSX2 (Homo sapiens, UniProt P35548 130-214, R199I)", "sequence (P35548 130-214 R199I)": "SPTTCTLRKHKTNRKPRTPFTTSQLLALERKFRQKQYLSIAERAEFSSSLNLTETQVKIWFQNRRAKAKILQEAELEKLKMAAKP"}, "MSX2 [9]": {"molecular_target": "MSX2 (Homo sapiens, UniProt P35548 130-214, F161Y)", "sequence (P35548 130-214 F161Y)": "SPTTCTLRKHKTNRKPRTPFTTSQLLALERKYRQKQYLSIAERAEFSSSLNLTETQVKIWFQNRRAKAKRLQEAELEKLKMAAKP"}, "PRRX1 [10]": {"molecular_target": "PRRX1 (Homo sapiens, UniProt P54821 80-166, F113S)", "sequence (P54821 80-166 F113S)": "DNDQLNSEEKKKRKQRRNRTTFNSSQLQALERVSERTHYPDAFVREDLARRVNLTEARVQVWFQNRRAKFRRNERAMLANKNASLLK"}, "ALX1 [11]": {"molecular_target": "ALX1 (Homo sapiens, UniProt Q15699 118-204, L144V)", "sequence (Q15699 118-204 L144V)": "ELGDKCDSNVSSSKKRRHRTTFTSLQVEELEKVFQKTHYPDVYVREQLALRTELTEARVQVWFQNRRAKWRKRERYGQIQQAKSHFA"}, "ALX1 [12]": {"molecular_target": "ALX1 (Homo sapiens, UniProt Q15699 118-204, L144R)", "sequence (Q15699 118-204 L144R)": "as the sequence (Q15699 118-204 L144V) above, with V27R counted along it"}, "ALX1 [13]": {"molecular_target": "ALX1 (Homo sapiens, UniProt Q15699 118-204)", "sequence (Q15699 118-204)": "as the sequence (Q15699 118-204 L144V) above, with V27L counted along it"}, "PRRX1 [14]": {"molecular_target": "PRRX1 (Homo sapiens, UniProt P54821 80-166)", "sequence (P54821 80-166)": "as the sequence (P54821 80-166 F113S) above, with S34F counted along it"}, "SHOX": {"molecular_target": "SHOX (Homo sapiens, UniProt O15266 103-189, R173C)", "sequence (O15266 103-189 R173C)": "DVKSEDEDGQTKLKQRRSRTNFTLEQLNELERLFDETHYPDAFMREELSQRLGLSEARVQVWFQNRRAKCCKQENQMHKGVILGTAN"}, "PROP1": {"molecular_target": "PROP1 (Homo sapiens, UniProt O75360 56-141, R99H)", "sequence (O75360 56-141 R99H)": "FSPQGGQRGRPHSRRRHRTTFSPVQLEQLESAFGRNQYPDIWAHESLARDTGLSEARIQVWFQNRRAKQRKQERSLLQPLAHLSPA"}, "ALX3": {"molecular_target": "ALX3 (Homo sapiens, UniProt O95076 139-225, L168Q)", "sequence (O95076 139-225 L168Q)": "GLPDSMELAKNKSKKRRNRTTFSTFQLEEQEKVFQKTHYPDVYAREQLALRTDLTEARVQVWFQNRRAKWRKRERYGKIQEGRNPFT"}}}
{"sequence": "GAGCAGCC", "values": [{"measurement": "binding signal", "setting": "HESX1 [1]", "value": "6.52 upbm affinity estimate (log intensity, higher = more binding, comparable within an allelic series)"}, {"measurement": "binding signal", "setting": "ALX4 [2]", "value": "8.07 upbm affinity estimate (log intensity, higher = more binding, comparable within an allelic series)"}, {"measurement": "binding signal", "setting": "ALX4 [3]", "value": "8.24 upbm affinity estimate (log intensity, higher = more binding, comparable within an allelic series)"}, {"measurement": "binding signal", "setting": "HESX1 [4]", "value": "6.51 upbm affinity estimate (log intensity, higher = more binding, comparable within an allelic series)"}, {"measurement": "binding signal", "setting": "HESX1 [5]", "value": "6.47 upbm affinity estimate (log intensity, higher = more binding, comparable within an allelic series)"}, {"measurement": "binding signal", "setting": "HESX1 [6]", "value": "6.43 upbm affinity estimate (log intensity, higher = more binding, comparable within an allelic series)"}, {"measurement": "binding signal", "setting": "HESX1 [7]", "value": "6.53 upbm affinity estimate (log intensity, higher = more binding, comparable within an allelic series)"}]}
{"sequence": "TAGCTTAA", "values": [{"measurement": "binding signal", "setting": "HESX1 [1]", "value": "7.4 upbm affinity estimate (log intensity, higher = more binding, comparable within an allelic series)"}, {"measurement": "binding signal", "setting": "HESX1 [4]", "value": "7.51 upbm affinity estimate (log intensity, higher = more binding, comparable within an allelic series)"}]}
{"sequence": "GAACCCCC", "values": [{"measurement": "binding signal", "setting": "HESX1 [1]", "value": "6.29 upbm affinity estimate (log intensity, higher = more binding, comparable within an allelic series)"}, {"measurement": "binding signal", "setting": "HESX1 [4]", "value": "6.26 upbm affinity estimate (log intensity, higher = more binding, comparable within an allelic series)"}, {"measurement": "binding signal", "setting": "MSX2 [8]", "value": "9.43 upbm affinity estimate (log intensity, higher = more binding, comparable within an allelic series)"}, {"measurement": "binding signal", "setting": "HESX1 [5]", "value": "6.37 upbm affinity estimate (log intensity, higher = more binding, comparable within an allelic series)"}, {"measurement": "binding signal", "setting": "HESX1 [6]", "value": "6.38 upbm affinity estimate (log intensity, higher = more binding, comparable within an allelic series)"}, {"measurement": "binding signal", "setting": "MSX2 [9]", "value": "9.53 upbm affinity estimate (log intensity, higher = more binding, comparable within an allelic series)"}, {"measurement": "binding signal", "setting": "HESX1 [7]", "value": "6.35 upbm affinity estimate (log intensity, higher = more binding, comparable within an allelic series)"}]}
{"sequence": "ATTATTTG", "values": [{"measurement": "binding signal", "setting": "HESX1 [1]", "value": "8.97 upbm affinity estimate (log intensity, higher = more binding, comparable within an allelic series)"}, {"measurement": "binding signal", "setting": "HESX1 [4]", "value": "8.9 upbm affinity estimate (log intensity, higher = more binding, comparable within an allelic series)"}]}
{"sequence": "ATTATAGC", "values": [{"measurement": "binding signal", "setting": "HESX1 [1]", "value": "8.55 upbm affinity estimate (log intensity, higher = more binding, comparable within an allelic series)"}, {"measurement": "binding signal", "setting": "HESX1 [4]", "value": "8.71 upbm affinity estimate (log intensity, higher = more binding, comparable within an allelic series)"}]}
{"sequence": "CCATAATA", "values": [{"measurement": "binding signal", "setting": "HESX1 [1]", "value": "8.68 upbm affinity estimate (log intensity, higher = more binding, comparable within an allelic series)"}, {"measurement": "binding signal", "setting": "HESX1 [4]", "value": "8.79 upbm affinity estimate (log intensity, higher = more binding, comparable within an allelic series)"}]}
{"sequence": "AGGTACCT", "values": [{"measurement": "binding signal", "setting": "HESX1 [1]", "value": "6.5 upbm affinity estimate (log intensity, higher = more binding, comparable within an allelic series)"}, {"measurement": "binding signal", "setting": "ALX4 [2]", "value": "8.17 upbm affinity estimate (log intensity, higher = more binding, comparable within an allelic series)"}, {"measurement": "binding signal", "setting": "ALX4 [3]", "value": "8.34 upbm affinity estimate (log intensity, higher = more binding, comparable within an allelic series)"}, {"measurement": "binding signal", "setting": "HESX1 [4]", "value": "6.5 upbm affinity estimate (log intensity, higher = more binding, comparable within an allelic series)"}, {"measurement": "binding signal", "setting": "HESX1 [5]", "value": "6.6 upbm affinity estimate (log intensity, higher = more binding, comparable within an allelic series)"}, {"measurement": "binding signal", "setting": "HESX1 [6]", "value": "6.54 upbm affinity estimate (log intensity, higher = more binding, comparable within an allelic series)"}, {"measurement": "binding signal", "setting": "HESX1 [7]", "value": "6.63 upbm affinity estimate (log intensity, higher = more binding, comparable within an allelic series)"}]}
{"sequence": "ACGGAAGG", "values": [{"measurement": "binding signal", "setting": "HESX1 [1]", "value": "6.5 upbm affinity estimate (log intensity, higher = more binding, comparable within an allelic series)"}, {"measurement": "binding signal", "setting": "PRRX1 [10]", "value": "9.38 upbm affinity estimate (log intensity, higher = more binding, comparable within an allelic series)"}, {"measurement": "binding signal", "setting": "HESX1 [4]", "value": "6.36 upbm affinity estimate (log intensity, higher = more binding, comparable within an allelic series)"}, {"measurement": "binding signal", "setting": "ALX1 [11]", "value": "6.56 upbm affinity estimate (log intensity, higher = more binding, comparable within an allelic series)"}, {"measurement": "binding signal", "setting": "ALX1 [12]", "value": "6.44 upbm affinity estimate (log intensity, higher = more binding, comparable within an allelic series)"}, {"measurement": "binding signal", "setting": "HESX1 [5]", "value": "6.53 upbm affinity estimate (log intensity, higher = more binding, comparable within an allelic series)"}, {"measurement": "binding signal", "setting": "HESX1 [6]", "value": "6.63 upbm affinity estimate (log intensity, higher = more binding, comparable within an allelic series)"}, {"measurement": "binding signal", "setting": "HESX1 [7]", "value": "6.5 upbm affinity estimate (log intensity, higher = more binding, comparable within an allelic series)"}, {"measurement": "binding signal", "setting": "ALX1 [13]", "value": "6.35 upbm affinity estimate (log intensity, higher = more binding, comparable within an allelic series)"}, {"measurement": "binding signal", "setting": "PRRX1 [14]", "value": "9.17 upbm affinity estimate (log intensity, higher = more binding, comparable within an allelic series)"}]}
{"sequence": "AATTGAGT", "values": [{"measurement": "binding signal", "setting": "HESX1 [1]", "value": "9.4 upbm affinity estimate (log intensity, higher = more binding, comparable within an allelic series)"}, {"measurement": "binding signal", "setting": "HESX1 [4]", "value": "9.59 upbm affinity estimate (log intensity, higher = more binding, comparable within an allelic series)"}]}
{"sequence": "AATGTAAG", "values": [{"measurement": "binding signal", "setting": "HESX1 [1]", "value": "7.66 upbm affinity estimate (log intensity, higher = more binding, comparable within an allelic series)"}, {"measurement": "binding signal", "setting": "HESX1 [4]", "value": "7.68 upbm affinity estimate (log intensity, higher = more binding, comparable within an allelic series)"}]}
{"sequence": "AAATATTA", "values": [{"measurement": "binding signal", "setting": "HESX1 [1]", "value": "8.45 upbm affinity estimate (log intensity, higher = more binding, comparable within an allelic series)"}, {"measurement": "binding signal", "setting": "HESX1 [4]", "value": "8.54 upbm affinity estimate (log intensity, higher = more binding, comparable within an allelic series)"}]}
{"sequence": "CGCGCGAG", "values": [{"measurement": "binding signal", "setting": "HESX1 [1]", "value": "6.55 upbm affinity estimate (log intensity, higher = more binding, comparable within an allelic series)"}, {"measurement": "binding signal", "setting": "ALX4 [2]", "value": "8.39 upbm affinity estimate (log intensity, higher = more binding, comparable within an allelic series)"}, {"measurement": "binding signal", "setting": "ALX4 [3]", "value": "8.37 upbm affinity estimate (log intensity, higher = more binding, comparable within an allelic series)"}, {"measurement": "binding signal", "setting": "HESX1 [4]", "value": "6.52 upbm affinity estimate (log intensity, higher = more binding, comparable within an allelic series)"}, {"measurement": "binding signal", "setting": "HESX1 [5]", "value": "6.5 upbm affinity estimate (log intensity, higher = more binding, comparable within an allelic series)"}, {"measurement": "binding signal", "setting": "HESX1 [6]", "value": "6.55 upbm affinity estimate (log intensity, higher = more binding, comparable within an allelic series)"}, {"measurement": "binding signal", "setting": "HESX1 [7]", "value": "6.44 upbm affinity estimate (log intensity, higher = more binding, comparable within an allelic series)"}]}
{"sequence": "TATGGTAA", "values": [{"measurement": "binding signal", "setting": "HESX1 [1]", "value": "7.45 upbm affinity estimate (log intensity, higher = more binding, comparable within an allelic series)"}, {"measurement": "binding signal", "setting": "HESX1 [4]", "value": "7.53 upbm affinity estimate (log intensity, higher = more binding, comparable within an allelic series)"}]}
{"sequence": "AATTATCG", "values": [{"measurement": "binding signal", "setting": "HESX1 [1]", "value": "11.5 upbm affinity estimate (log intensity, higher = more binding, comparable within an allelic series)"}, {"measurement": "binding signal", "setting": "ALX4 [2]", "value": "13.7 upbm affinity estimate (log intensity, higher = more binding, comparable within an allelic series)"}, {"measurement": "binding signal", "setting": "PRRX1 [10]", "value": "11 upbm affinity estimate (log intensity, higher = more binding, comparable within an allelic series)"}, {"measurement": "binding signal", "setting": "ALX4 [3]", "value": "12.7 upbm affinity estimate (log intensity, higher = more binding, comparable within an allelic series)"}, {"measurement": "binding signal", "setting": "HESX1 [4]", "value": "11.6 upbm affinity estimate (log intensity, higher = more binding, comparable within an allelic series)"}, {"measurement": "binding signal", "setting": "MSX2 [8]", "value": "12.3 upbm affinity estimate (log intensity, higher = more binding, comparable within an allelic series)"}, {"measurement": "binding signal", "setting": "ALX1 [11]", "value": "11.5 upbm affinity estimate (log intensity, higher = more binding, comparable within an allelic series)"}, {"measurement": "binding signal", "setting": "SHOX", "value": "9.18 upbm affinity estimate (log intensity, higher = more binding, comparable within an allelic series)"}, {"measurement": "binding signal", "setting": "ALX1 [12]", "value": "11.1 upbm affinity estimate (log intensity, higher = more binding, comparable within an allelic series)"}, {"measurement": "binding signal", "setting": "HESX1 [5]", "value": "8.48 upbm affinity estimate (log intensity, higher = more binding, comparable within an allelic series)"}, {"measurement": "binding signal", "setting": "PROP1", "value": "10.8 upbm affinity estimate (log intensity, higher = more binding, comparable within an allelic series)"}, {"measurement": "binding signal", "setting": "ALX3", "value": "10.3 upbm affinity estimate (log intensity, higher = more binding, comparable within an allelic series)"}, {"measurement": "binding signal", "setting": "HESX1 [6]", "value": "10.2 upbm affinity estimate (log intensity, higher = more binding, comparable within an allelic series)"}, {"measurement": "binding signal", "setting": "MSX2 [9]", "value": "13 upbm affinity estimate (log intensity, higher = more binding, comparable within an allelic series)"}, {"measurement": "binding signal", "setting": "HESX1 [7]", "value": "7.49 upbm affinity estimate (log intensity, higher = more binding, comparable within an allelic series)"}, {"measurement": "binding signal", "setting": "ALX1 [13]", "value": "12 upbm affinity estimate (log intensity, higher = more binding, comparable within an allelic series)"}, {"measurement": "binding signal", "setting": "PRRX1 [14]", "value": "13.2 upbm affinity estimate (log intensity, higher = more binding, comparable within an allelic series)"}]}
